Measurements taken from ChEMBL document CHEMBL4513216, “Probing the Open Global Health Chemical Diversity Library for Multistage-Active Starting Points for Next-Generation Antimalarials” (ACS Infect Dis, 2020).
Out of some 69,000 compounds screened, about 8,600 (12%) showed an effect of 50% or more. Shown is part of a subset that was picked to be rich in strong results.

The compounds below were run on Plasmodium berghei (assay: Screen against P. berghei liver stage (PbLuc), transformed with Luciferase, at 10uM). Details: tested at 10 uM.
Format: functional, HepG2
Work on `Cc1ncnc2c1CCN(C(=O)CN(C)C)CC2` yielded an INHIBITION of 46.7%. For `Cc1cnn(CCCNC(=O)CCC2CCCCN2C)c1` (stereo not drawn), the INHIBITION was 35.1%. `Cc1cc(C(=O)N2C[C@@H]3CC[C@H]2CN(C)C3)ccc1Cl` was tested, and the INHIBITION was 18.2%. Compound `Cc1nc(C)c(CCNC(Cc2ccncc2)C(F)(F)F)s1` (stereo not drawn) has an INHIBITION of 48.5%. `Cc1ccc(C2CN(CCS(=O)(=O)C(C)C)CCO2)c(C)c1` (stereo not drawn) was tested, and the INHIBITION was 30.7%. For `O=C(CC1CC1)N1CC[C@@H]2[C@H](CC1)N(Cc1cccnc1)CCS2(=O)=O`, the INHIBITION was -35%. Compound `COc1ccccc1-c1cc(C(=O)N(C)C)c2cnn(C)c2n1` has an INHIBITION of -8.9%. `CCOC1CCN(C(=O)CN(C)c2cnccn2)CC1` gave an INHIBITION of 26.083%. With `Cc1ccc(CN(CCCn2ccnc2)Cc2cccs2)s1` the INHIBITION was 82.1%. `CS(=O)(=O)NC[C@]12COC[C@H]1CN(Cc1ccc3c(c1)OCO3)C2` gave an INHIBITION of 38.5%. Compound `COc1cc(NCC(c2ccccn2)N2CCOCC2)ncn1` (stereo not drawn) has an INHIBITION of 6.26%. Compound `Cc1cc(C)n2ncc(CN3CCC(Cn4cc(CO)nn4)CC3)c2n1` has an INHIBITION of 20.1%. Compound `COCCCNC(=O)Nc1ccc(F)c(C(N)=O)c1` has an INHIBITION of -23.9%. Compound `O=C(Nc1ccc(Br)cc1F)c1ccc(N2CCOCC2)nn1` has an INHIBITION of 52.3%. In the case of `c1cncc(CN2CCCC3(COCCN(c4cncnc4)C3)C2)c1` (stereo not drawn), the INHIBITION was 3.11%. With `CC1=NC2(CCN(CC(C)c3ccccc3)CC2)C(=O)N1` (stereo not drawn) the INHIBITION was 14%. `CC(=O)N1CC[C@@H]2O[C@@H](COCc3csc(C)n3)CC[C@@H]21` gave an INHIBITION of 6.6%. For `CC(C)=CCN1CC2(CCN(Cc3ncc[nH]3)CC2)CC1=O`, the INHIBITION was 4.82%. `COc1ccc(C2CCCN2S(=O)(=O)N(C)C)cc1` (stereo not drawn) was tested, and the INHIBITION was -45.2%. `CCNc1cc2c(nn1)CCN(C(=O)c1ccnc(N(C)C)c1)C2` showed an INHIBITION of 4.59%. Work on `CNc1ccnc(NCCSc2nccn2C)n1` yielded an INHIBITION of 44.3%. With `CCCc1n[nH]c(C2CN(C(=O)CCCn3ccnc3C)CCO2)n1` (stereo not drawn) the INHIBITION was 87.2%. `COCCN1CCC2(C1)c1ccccc1S(=O)(=O)N2C` (stereo not drawn) gave an INHIBITION of 40.5%. Compound `Cc1ccc2c(c1)c(CNC(=O)C1CC(=O)N(C3CC3)C1)nn2C` (stereo not drawn) has an INHIBITION of -6.34%. For `OC1(Cn2ccc3ncccc32)CCN(Cc2cc(F)cc(F)c2)CC1`, the INHIBITION was 54.4%. `Cc1nc(N2CCCC2)ncc1-c1cc(O)nc(N2CCCC2)n1` showed an INHIBITION of -11.1%. `Cc1c(Cl)cccc1NC(=O)CCNc1ccc(C#N)cn1` was tested, and the INHIBITION was -128%. `COCCN1Cc2ccccc2C2(CCN(C(=O)c3ccno3)CC2)C1` gave an INHIBITION of -1.36%. Compound `CSCCNC(=O)c1ccc(OC2CCN(CC(C)(C)C)CC2)c(Cl)c1` has an INHIBITION of 52.4%. With `CC(=O)c1ccc(S(=O)(=O)N2CCOC(Cn3ccnc3)C2)cc1` (stereo not drawn) the INHIBITION was 30.4%. `Cc1noc(C)c1-c1cncc(C2CCCN2Cc2nccs2)n1` (stereo not drawn) was tested, and the INHIBITION was 15.9%. `Cn1cc(C2CCCN2Cc2csc(-c3ccccc3)n2)cn1` (stereo not drawn) showed an INHIBITION of -38.2%. For `CCN(C1CCN(C(=O)c2cccc(Cl)c2)CC1)S(C)(=O)=O`, the INHIBITION was 50%. In the case of `Cc1noc(CCCNC(=O)N2CCc3ccccc3C2CO)n1` (stereo not drawn), the INHIBITION was 14.4%. Compound `O=C(CSCC1CC1)N1C[C@H]2CC[C@@H](C1)N(Cc1ccccn1)C2=O` has an INHIBITION of 17%. Work on `CN(CC1(CO)CC1)C(=O)C1CCC(=O)N(Cc2ccc(Cl)cc2)C1` (stereo not drawn) yielded an INHIBITION of 70.4%. `Cc1ccc(C(=O)N2CCCC(c3[nH]ncc3S(C)(=O)=O)C2)s1` (stereo not drawn) was tested, and the INHIBITION was 33.7%. Work on `O=C(c1cccc(CNCC=Cc2ccccc2)c1)N1CCCC1` yielded an INHIBITION of 58.5%. In the case of `CNC(=O)c1cc2c(nc1N(C)C)CCN(S(=O)(=O)C1CC1)CC2`, the INHIBITION was 9.3%. `CNC(=O)c1cc2c(nc1NCC(C)C)CCN(c1ccncn1)CC2` gave an INHIBITION of -38.7%. `CNc1cc(C2CN(Cc3coc(C)n3)CCO2)nc(C)n1` (stereo not drawn) gave an INHIBITION of -3.31%. In the case of `CCC1CN(CC(=O)NCCN2CCCCC2)c2ccccc2S1` (stereo not drawn), the INHIBITION was 9.57%. Compound `CC(=O)NCC1CCCN(Cc2nc(Cc3ccccc3F)no2)C1` (stereo not drawn) has an INHIBITION of 20.4%. Work on `Cc1nc(N2CCCC2)nc2c1CN(C(C)C)CC2` yielded an INHIBITION of -10.4%. Compound `O=C1CC(NCc2ccc(OC(F)F)cc2)CN1Cc1cccc(F)c1` (stereo not drawn) has an INHIBITION of 0.38%. `Cc1nnc(NCc2cccc(OCC3CCCO3)c2)c(C#N)c1C` (stereo not drawn) gave an INHIBITION of 1.74%. Work on `NC1CCN(S(=O)(=O)c2ccc(C(=O)N3CCSCC3)cc2)C1` (stereo not drawn) yielded an INHIBITION of 2.49%. `O=C1CC(c2ccncc2)C2(CCN(CCc3ccccc3)CC2)N1` (stereo not drawn) gave an INHIBITION of 90.8%. For `Oc1cc(CNCCCN2CCCC2)nc2ccc(F)cc12`, the INHIBITION was 62.8%. With `COc1ccc(COCC(O)CNC(=O)c2cc(C)no2)cc1` (stereo not drawn) the INHIBITION was 5.03%. `Cc1ccnc(NCc2cn3nc(C)sc3n2)n1` was tested, and the INHIBITION was 65.2%. `CCc1c(-c2ccccc2)nc2c(c(C)c(C)n2CCN(C)C)c1N` was tested, and the INHIBITION was 45%. In the case of `Cc1ccc(OCCC(=O)N2CCOCC2c2ncon2)cc1C` (stereo not drawn), the INHIBITION was 21.6%. In the case of `CCC(=O)N1CCN(C(=O)Nc2cccc(F)c2)[C@H]2CS(=O)(=O)C[C@H]21`, the INHIBITION was 61.9%. `O=c1[nH]c2c(c(=O)n1C1CCCCC1)CCC2Nc1ccc(Cl)cc1` (stereo not drawn) was tested, and the INHIBITION was 46.5%. Work on `Cc1noc(C)c1CN1CCOC2(CCCN(c3ccccn3)C2)C1` (stereo not drawn) yielded an INHIBITION of 20.9%. With `CS(=O)(=O)NCc1cnc2n1CCN(Cc1cccnc1)CC2` the INHIBITION was 15.4%. `CCOc1ccc(C2CCCN2C(=O)NCCn2ccnc2)cc1` (stereo not drawn) was tested, and the INHIBITION was 8.85%. `Cc1ccc(CN2CC[C@@H]3[C@@H]2CCN3C(=O)Cc2cccs2)o1` showed an INHIBITION of 93.7%. For `Cc1nc(C(C)C)sc1C(=O)NCC(C)(C)N1CCOCC1`, the INHIBITION was -20.1%. Work on `Cc1nc(NCC(O)CN2CCCCCC2)c2c(C)noc2n1` (stereo not drawn) yielded an INHIBITION of 15.7%. `CC(C)(C)c1nc(CNc2ccccc2SCCC(N)=O)cs1` gave an INHIBITION of 77.4%. In the case of `COc1cc(-c2nc(CN(CCO)CCO)c(C)o2)ccc1F`, the INHIBITION was 22.5%. `CC(C)COCC(NC(=O)c1cnccn1)c1ccco1` (stereo not drawn) gave an INHIBITION of -26.6%. With `COc1cccc(OC2CN(C(=O)C3CCCN(C(=O)N(C)C)C3)C2)c1` (stereo not drawn) the INHIBITION was 42.6%. Work on `NCCC(=O)N1CCC2(CC1)CN(C(=O)Cc1cccc(Cl)c1)CCO2` yielded an INHIBITION of -4.76%. Work on `CC1(c2ncc(CN3CCOCC3)cn2)CCCCO1` (stereo not drawn) yielded an INHIBITION of 18.04%. Work on `COc1ccc(N2CCC(N(C)C(C)C(=O)N(C)C)CC2)cc1` (stereo not drawn) yielded an INHIBITION of 45.3%.
